# Like-named read-outs stand apart in the source and are kept apart here.
# Columns and labels:
# Parameters in all cases: species or system human, MV4-11 + K-562 + COLO205 + SK-N-BE2 + OVCAR-8
# AKT1 = conditions: read-out: apparent Kd, n = 1
# CDC42 = conditions: read-out: apparent Kd; compound concentrations: 100 nM and 1000 nM (sheet 'Samples'), CATDS: 5.0343094610780299E-2; n = 1
# DYNC1LI1 = conditions: read-out: apparent Kd; compound concentrations: 100 nM and 1000 nM (sheet 'Samples'), CATDS: 4.8109196484876701E-2; n = 1
# ERBB3 = conditions: read-out: apparent Kd; compound concentrations: 100 nM and 1000 nM (sheet 'Samples'), CATDS: 4.7313636214179999E-2; n = 1
# GARS = conditions: read-out: apparent Kd; compound concentrations: 100 nM and 1000 nM (sheet 'Samples'), CATDS: 4.5585082575177599E-2; n = 1
# GSK3A = conditions: read-out: apparent Kd, n = 1
# GSK3B = conditions: read-out: apparent Kd, n = 1
# HSP90B1 = conditions: read-out: apparent Kd; compound concentrations: 100 nM and 1000 nM (sheet 'Samples'), CATDS: 4.7547071429497198E-2; n = 1
# MAP2K1 = conditions: read-out: apparent Kd, n = 1
# MAP2K2 = conditions: read-out: apparent Kd, n = 1
# MDN1 = conditions: read-out: apparent Kd; compound concentrations: 100 nM and 1000 nM (sheet 'Samples'), CATDS: 4.19866133995229E-2; n = 1
# MYLK3 = conditions: read-out: apparent Kd, n = 1
# NNT = conditions: read-out: apparent Kd; compound concentrations: 100 nM and 1000 nM (sheet 'Samples'), CATDS: 4.95392498935424E-2; n = 1
# NQO1 = conditions: read-out: apparent Kd, n = 1
# OPA1 = conditions: read-out: apparent Kd; compound concentrations: 100 nM and 1000 nM (sheet 'Samples'), CATDS: 4.33362445952395E-2; n = 1
# PGK1 = conditions: read-out: apparent Kd; compound concentrations: 100 nM and 1000 nM (sheet 'Samples'), CATDS: 0.623413247361988; n = 1
# PRKCA = conditions: read-out: apparent Kd; compound concentrations: 100 nM and 1000 nM (sheet 'Samples'), CATDS: 4.05038047397221E-2; n = 1
# PRKCD = conditions: read-out: apparent Kd; compound concentrations: 100 nM and 1000 nM (sheet 'Samples'), CATDS: 3.9953874898385103E-2; n = 1
# TNIK = conditions: read-out: apparent Kd; compound concentrations: 100 nM and 1000 nM (sheet 'Samples'), CATDS: 4.3236885400500899E-2; n = 1
# VDAC3 = conditions: read-out: apparent Kd; compound concentrations: 100 nM and 1000 nM (sheet 'Samples'), CATDS: 4.2633905781269299E-2; n = 1
# AKT2 = conditions: read-out: apparent Kd; compound concentrations:100 nM and 1000 nM (sheet 'Samples'); n = 1
# CDK16 = conditions: read-out: apparent Kd; compound concentrations:100 nM and 1000 nM (sheet 'Samples'); n = 1
# CDK6 = conditions: read-out: apparent Kd; compound concentrations:100 nM and 1000 nM (sheet 'Samples'); n = 1
# MAP3K1 = conditions: read-out: apparent Kd; compound concentrations:100 nM and 1000 nM (sheet 'Samples'); n = 1
# NLK = conditions: read-out: apparent Kd; compound concentrations:100 nM and 1000 nM (sheet 'Samples'); n = 1
# STK11 = conditions: read-out: apparent Kd; compound concentrations:100 nM and 1000 nM (sheet 'Samples'); n = 1
# STK26 = conditions: read-out: apparent Kd; compound concentrations:100 nM and 1000 nM (sheet 'Samples'); n = 1
# TGFBR2 = conditions: read-out: apparent Kd; compound concentrations:100 nM and 1000 nM (sheet 'Samples'); n = 1
# ADRBK1 = conditions: read-out: apparent Kd; compound concentrations: 100 nM and 1000 nM (sheet 'Samples'), CATDS: 0.136000830332002; n = 1
# FLT4 = conditions: read-out: apparent Kd; compound concentrations: 100 nM and 1000 nM (sheet 'Samples'), CATDS: 0.144028041300378; n = 1
# MAP4K5 = conditions: read-out: apparent Kd; compound concentrations: 100 nM and 1000 nM (sheet 'Samples'), CATDS: 0.15363433252833; n = 1
# PLK1 = conditions: read-out: apparent Kd; compound concentrations: 100 nM and 1000 nM (sheet 'Samples'), CATDS: 0.58980024549807997; n = 1
# SLK = conditions: read-out: apparent Kd; compound concentrations: 100 nM and 1000 nM (sheet 'Samples'), CATDS: 0.13817903386438299; n = 1
# STK10 = conditions: read-out: apparent Kd; compound concentrations: 100 nM and 1000 nM (sheet 'Samples'), CATDS: 0.15967879525120501; n = 1
# HCK = conditions: read-out: apparent Kd; compound concentrations:100 nM and 1000 nM (sheet 'Samples'); n = 1
# RET = conditions: read-out: apparent Kd; compound concentrations:100 nM and 1000 nM (sheet 'Samples'); n = 1
# TP53RK = conditions: read-out: apparent Kd; compound concentrations:100 nM and 1000 nM (sheet 'Samples'); n = 1
# YES1 = conditions: read-out: apparent Kd; compound concentrations:100 nM and 1000 nM (sheet 'Samples'); n = 1
# [1] = compound concentrations:100 nM and 1000 nM (sheet 'Samples')
compound,measurement,setting,value
Cn1cc(C2=C(c3cn(C)c4c(N)cccc34)C(=O)NC2=O)c2ccccc21 [RO0317482-000],potency estimated from few doses,"AKT1; compound concentrations: 100 nM and 1000 nM (sheet 'Samples'), CATDS: 4.4101078523111903E-2",1790 nM
same,potency estimated from few doses,CDC42,1310 nM
same,potency estimated from few doses,DYNC1LI1,1450 nM
same,potency estimated from few doses,ERBB3,1510 nM
same,potency estimated from few doses,GARS,1650 nM
same,potency estimated from few doses,"GSK3A; compound concentrations: 100 nM and 1000 nM (sheet 'Samples'), CATDS: 8.5551067641828404E-2",484 nM
same,potency estimated from few doses,"GSK3B; compound concentrations: 100 nM and 1000 nM (sheet 'Samples'), CATDS: 0.10546569208605799",343 nM
same,potency estimated from few doses,HSP90B1,1490 nM
same,potency estimated from few doses,"MAP2K1; compound concentrations: 100 nM and 1000 nM (sheet 'Samples'), CATDS: 4.25622085031407E-2",1960 nM
same,potency estimated from few doses,"MAP2K2; compound concentrations: 100 nM and 1000 nM (sheet 'Samples'), CATDS: 4.6529537247477E-2",1570 nM
same,potency estimated from few doses,MDN1,2030 nM
same,potency estimated from few doses,"MYLK3; compound concentrations: 100 nM and 1000 nM (sheet 'Samples'), CATDS: 4.95763825338097E-2",1360 nM
same,potency estimated from few doses,NNT,1360 nM
same,potency estimated from few doses,"NQO1; compound concentrations: 100 nM and 1000 nM (sheet 'Samples'), CATDS: 4.7041069195994198E-2",1530 nM
same,potency estimated from few doses,OPA1,1870 nM
same,potency estimated from few doses,PGK1,20.4 nM
same,potency estimated from few doses,PRKCA,2240 nM
same,potency estimated from few doses,PRKCD,2330 nM
same,potency estimated from few doses,TNIK,1880 nM
same,potency estimated from few doses,VDAC3,1950 nM
O=C(Nc1n[nH]c2nc(-c3cccc(O)c3)ccc12)C1CC1 [SB-711805],potency estimated from few doses,AKT1; [1],1900 nM
same,potency estimated from few doses,AKT2,2070 nM
same,potency estimated from few doses,CDK16,2150 nM
same,potency estimated from few doses,CDK6,1880 nM
same,potency estimated from few doses,GSK3A; [1],147 nM
same,potency estimated from few doses,GSK3B; [1],223 nM
same,potency estimated from few doses,MAP2K1; [1],2170 nM
same,potency estimated from few doses,MAP2K2; [1],2290 nM
same,potency estimated from few doses,MAP3K1,1840 nM
same,potency estimated from few doses,MYLK3; [1],1310 nM
same,potency estimated from few doses,NLK,1150 nM
same,potency estimated from few doses,NQO1; [1],1330 nM
same,potency estimated from few doses,STK11,2400 nM
same,potency estimated from few doses,STK26,2270 nM
same,potency estimated from few doses,TGFBR2,644 nM
COc1cc2ncn(-c3cc(OCc4ccncc4Br)c(C(N)=O)s3)c2cc1OC [GW854278X],potency estimated from few doses,ADRBK1,2200 nM
same,potency estimated from few doses,FLT4,1880 nM
same,potency estimated from few doses,MAP4K5,1590 nM
same,potency estimated from few doses,PLK1,135 nM
same,potency estimated from few doses,SLK,2100 nM
same,potency estimated from few doses,STK10,1450 nM
C=CC(=O)Nc1cc(-c2nn(C3CCC(N4CCN(C(C)=O)CC4)CC3)c3ncnc(N)c23)ccc1Oc1ccccc1 (stereo not shown) [TX-85-1],potency estimated from few doses,AKT1; [1],2280 nM
same,potency estimated from few doses,AKT2,2250 nM
same,potency estimated from few doses,HCK,799 nM
same,potency estimated from few doses,MAP2K2; [1],1550 nM
same,potency estimated from few doses,NQO1; [1],1480 nM
same,potency estimated from few doses,RET,712 nM
same,potency estimated from few doses,TP53RK,1620 nM
same,potency estimated from few doses,YES1,918 nM
